From PubChem BioAssay AID493162 (ICCB-Longwood Screening Facility, Harvard Medical School, 2011)
Hit rate of the full screen: of about 46,000 compounds, about 430 (0.93%) were called active. The list comes from a sample in which actives are over-represented; it also holds similar structures and randomly drawn compounds. A number with no mark means an inactive call. Cut-off read from the data, not from the text of the source: active = normalized absorbance mostly below about 85% (no sharp cut-off); inactive = mostly above about 86%.

test system: Vaccinia virus DNA polymerase (E9) processive complex; assay: vaccinia E9 polymerase processive synthesis inhibitors, primary screen, biochemical, absorbance (AID 493162); details: in vitro processive DNA synthesis, absorbance read-out; active compounds read low; concentration not given here

Going from `Cc1cc(C(=O)OCC(=O)N2CCc3ccccc3C2)c(C)o1` to `Cc1cc(C(=O)OCC(=O)N2C(C)CCCC2C)c2ccccc2n1` (stereo not given), the normalized absorbance rises from 103% to 106%.

Compared with `O=C(COC(=O)c1ccc2ccccc2n1)Nc1ccc(Cl)c(C(F)(F)F)c1`, `CC(C)Oc1cccc(NC(=O)Cc2ncc(C(F)(F)F)cc2Cl)c1` is higher in normalized absorbance: 100% for the first, 103% for the second.

First: O=C1CC(c2ccc(Cl)cc2)Sc2nc3ccccc3n21 (stereo not given)
Second: O=S(=O)(Cc1ccc(Cl)cc1)N1CCc2ccccc2C1
The normalized absorbance of the first is lower: 100% for the first, 107% for the second.

First: CCc1ccccc1Nc1cc(C(=O)NCC2COc3ccccc3O2)c2ccccc2n1 (stereo not given)
Second: Cc1ccccc1Nc1nn2c(=O)c3ccc(C(=O)NCc4ccccc4Cl)cc3nc2s1
The normalized absorbance of the first is higher: 99.1% for the first, 96.3% for the second.

Compared with `O=C(OCC(=O)N1CCCCCC1)c1ccc(Cl)nc1`, `O=C(OCC(=O)N1CCCC1)c1ccc(Oc2ccccc2)cc1` is lower in normalized absorbance: 106% for the first, 94.5% for the second.

Going from `Brc1ccccc1C1OCC2(CO1)COC(c1ccccc1Br)OC2` (stereo not given) to `S=c1cc(-c2ccccc2)oc(-c2ccccc2)c1`, the normalized absorbance falls from 100% to 99.9%.

First: O=C(Nc1nc(-c2ccc(Cl)s2)cs1)C1=COCCO1
Second: O=C(Nc1nc(-c2ccccc2)cs1)c1cccc(S(=O)(=O)N2CCCC2)c1
The normalized absorbance of the first is lower: 98.9% for the first, 111% for the second.

First: CCn1c(CNC(C)=O)nc2ccccc21
Second: CCc1nc2ccccc2n1CC(=O)N(c1ccccc1)C(C)C
The normalized absorbance of the first is higher: 101% for the first, 99.6% for the second.

Going from `O=C(COC(=O)c1n[nH]c2ccccc12)NC(c1ccccc1)c1ccccc1` to `O=C(NCCc1ccccc1)C(C(=O)c1ccccc1)n1ccccc1=O` (stereo not given), the normalized absorbance rises from 98.6% to 104%.

Compared with `CNC(=O)Nc1ccc(C(=O)NC)cc1`, `O=C(O)c1ccc(NC(=O)C23CC4CC(CC(C4)C2)C3)cc1` is lower in normalized absorbance: 101% for the first, 95.6% for the second.

First: CCOc1ccc(OCC)c(NC(=O)CCS(=O)(=O)c2ccc(C)cc2)c1
Second: CCCNS(=O)(=O)c1ccc2c(c1)oc(=O)n2CC(=O)OCC
The normalized absorbance of the first is lower: 91.4% for the first, 99.1% for the second.

Going from `CCn1c(=NC(=O)C2CC2)sc2cc(Cl)ccc21` to `COc1ccc2nc(C(=O)N3CCN(C)CC3)sc2c1`, the normalized absorbance rises from 71.3% to 85.1%.

Compared with `COC(=O)CN1C(=O)c2cccnc2Oc2ccc(C)cc21`, `CCOC(=O)c1c(C)oc2ccc(OC(=O)c3ccco3)cc12` is higher in normalized absorbance: 92% for the first, 99.5% for the second.

`O=C(O)c1ccc(N=Cc2ccc(OC(=O)c3sc4ccccc4c3Cl)cc2)cc1` and `O=C(CSc1nc2ccc(N=Cc3cc(Br)ccc3O)cc2s1)Nc1ccccc1` are the same in normalized absorbance: 100% for the first, 100% for the second.

Compared with `CS(=O)(=O)c1nc2ccccc2[nH]1`, `ClCc1csc(-c2ccccc2)n1` is lower in normalized absorbance: 103% for the first, 96.4% for the second.

Going from `C/C(CCc1ccc2c(c1)OCO2)=N\N1C(=N)SC(C(=O)Nc2ccc(C(=O)O)cc2)CC1=O` (stereo not given) to `O=C(O)CCNC(=O)c1ccc2c(c1)OCCO2`, the normalized absorbance rises from 100% to 102%.

Going from `O=C1CN(C(=O)CCC(=O)c2ccc(F)cc2)c2ccccc2N1` to `Fc1ccc(CNCc2ccccn2)cc1`, the normalized absorbance rises from 101% to 105%.

Going from `Cn1c(NCc2ccccc2)nc2ccccc21` to `COc1cccc2c(=O)n(CC(=O)NCc3ccccc3)ccc12`, the normalized absorbance falls from 101% to 90%.

Compared with `CSc1ncc(Cl)c(C(=O)N2CCN(c3cccc(Cl)c3)CC2)n1`, `Cc1cc(S(=O)(=O)N2CCN(Cc3ccccc3)CC2)c(C)cc1Cl` is lower in normalized absorbance: 95.5% for the first, 71.9% for the second.

Compared with `O=P(O)(CN1CCCCCC1)C1Cc2ccccc2C1`, `COCCn1cc(C(=O)NC2CCCCCC2)c2c3ccccc3n(C)c2c1=O` is higher in normalized absorbance: 84.6% for the first, 102% for the second.

Compared with `CC12CCC3C(CC=C4CC(OC5CCCCO5)CCC43C)C1CCC2=O` (stereo not given), `CC(=O)Nc1ccc2c(c1)CN(C1CCCCC1)CO2` is lower in normalized absorbance: 100% for the first, 89% for the second.

First: CC(C)(C)c1cc(C(F)(F)F)n2ncnc2n1
Second: OC1CCN(c2ncc(C(F)(F)F)cc2Cl)CC1
The normalized absorbance of the first is lower: 99.9% for the first, 105% for the second.

First: C=CCN(C(=O)c1cccc2c1SCCC2=O)c1ccccc1
Second: O=C(O)c1ccccc1-c1ccccc1C(=O)Nc1nccs1
The normalized absorbance of the first is higher: 113% for the first, 70.1% for the second.

First: CCN(CC)c1ccc(N=Cc2cccs2)cc1
Second: CCN(CC)c1ccc(N=C2C(=C(C#N)C#N)c3ccccc3C2=C(C#N)C#N)cc1
The normalized absorbance of the first is lower: 99.2% for the first, 99.9% for the second.

First: CCOC(=O)c1c(NC(=O)C(C)Sc2ncccn2)sc2c1CCC2 (stereo not given)
Second: CC(=O)N1CCc2c(sc(NC(=O)C(C)C)c2C(N)=O)C1
The normalized absorbance of the first is lower: 91.9% for the first, 119% for the second.

First: CC(c1ccco1)N(C(=O)c1cccnc1Cl)c1ccccn1 (stereo not given)
Second: CN(C(=O)COC(=O)c1cnc(Cl)c(Cl)c1)c1ccccc1
The normalized absorbance of the first is lower: 97.4% for the first, 101% for the second.

First: Oc1ccccc1-c1nnc2n1CCC2
Second: Cc1ccccc1NC1=NC2(CCCCC2)N=C(N)N1
The normalized absorbance of the first is higher: 102% for the first, 100% for the second.

First: CC(C)(C)S(=O)(=O)c1cccs1
Second: O=C1Cc2cc(S(=O)(=O)NCc3cccs3)ccc2N1
The normalized absorbance of the first is lower: 90.5% for the first, 105% for the second.

Going from `Cc1ccc2cccc(SCc3ccc(Br)cc3)c2n1` to `Cc1ccc2nc(Nc3ccccc3)cc(C)c2c1`, the normalized absorbance rises from 99.8% to 100%.

Compared with `CC(C)N(C(=O)CSc1ncn[nH]1)c1ccccc1`, `O=C(O)CC(c1ccccc1)n1cnnn1` (stereo not given) is higher in normalized absorbance: 95.7% for the first, 107% for the second.

Going from `CCNCC1Cc2ccccc2O1` (stereo not given) to `CC(=O)N1CC(C)Oc2cc(S(=O)(=O)N(C)Cc3ccccc3)ccc21` (stereo not given), the normalized absorbance falls from 110% to 103%.

First: COC(=O)c1c(NC(NC(C)=O)(C(F)(F)F)C(F)(F)F)sc2c1CCN(C)C2
Second: CCN1CCN(CCNC(=O)c2ccc3c(c2)NC(=O)/C(=C\c2cccc(Cl)c2)S3)CC1
The normalized absorbance of the first is higher: 99.8% for the first, 79.8% for the second.

Going from `Cc1cc(C)c(S(=O)(=O)N2CCOCC2)cc1C` to `O=C(NCCCN1CCOCC1)c1cc2c(s1)CCC2`, the normalized absorbance falls from 105% to 82.2%.

Going from `CC(=Nc1ccc(N(C)C)cc1)C1=C(O)c2ccccc2C1=O` to `CCC(=O)Oc1ccc(Br)cc1/C=C1\Sc2ccccc2C1=O`, the normalized absorbance falls from 103% to 99.9%.

First: Cc1ccc(NC(=O)/C=C/c2ccc(Br)o2)cc1
Second: Cc1ccc(S(=O)(=O)N2CCCC(C(=O)N(C)c3ccccc3)C2)cc1 (stereo not given)
The normalized absorbance of the first is lower: 100% for the first, 101% for the second.

First: CN(C)S(=O)(=O)n1cc(/C=C(\NC(=O)c2ccccc2)C(=O)NCc2ccco2)c2ccccc21
Second: O=C(N=C1SC2CS(=O)(=O)CC2N1c1ccccc1)c1ccccc1 (stereo not given)
The normalized absorbance of the first is lower: 80.2% for the first, 112% for the second.

Compared with `CC[n+]1c(C)n(-c2ccccc2)c2ccc(N)cc21`, `Cc1scc(-c2ccccc2)[n+]1C` is lower in normalized absorbance: 99.4% for the first, 97% for the second.

Going from `CCc1ccc(/C=C2\SC(=S)N(CCCC(=O)Nc3cccnc3)C2=O)cc1` to `O=C(O)CCc1nc2cc(Cl)ccc2n(Cc2ccccc2)c1=O`, the normalized absorbance falls from 99.7% to 98.8%.

First: O=C(Nc1nccs1)c1cc(=O)c2ccccc2o1
Second: Clc1ccc2oc(-c3ccccc3)c/c(=N\c3nccs3)c2c1
The normalized absorbance of the first is higher: 101% for the first, 99.8% for the second.

Compared with `Clc1ccc(-c2ncc3ccccn23)c(Cl)c1`, `COCc1cc(Cl)nc(-c2ccccc2)n1` is higher in normalized absorbance: 101% for the first, 103% for the second.

First: O=c1c(/C=N\O)coc2ccc(F)cc12
Second: Cn1c(C(=O)NC2CCCC2)cc2oc3ccccc3c21
The normalized absorbance of the first is lower: 79.3% for the first, 104% for the second.

Compared with `c1csc(Nc2nc3cc4c(cc3s2)OCO4)n1`, `COC(CN(C)C(=O)c1cc2c(Cl)nc3ccc(C)cc3c2s1)OC` is lower in normalized absorbance: 96.8% for the first, 80.2% for the second.

Compared with `CCCCN1N=C(C)CC1=O`, `Cc1ccc2cc(CCNC(=O)CCC3CCCC3)c(=O)[nH]c2c1` is higher in normalized absorbance: 99.9% for the first, 101% for the second.

Compared with `COc1cc2c3c(c1OC)C1(C=CC(=O)C=C1)CC3[N+](C)(C)CC2` (stereo not given), `O=C(CCNS(=O)(=O)c1ccc2[nH]c(=O)ccc2c1)NC1CCCC1` is higher in normalized absorbance: 75.6% for the first, 103% for the second.

First: O=C(NCCCN1CCCC1)c1cc(-c2ccncc2)nc2ccccc12
Second: Cc1ccc(-c2cn3nc(N4CCC(C(=O)NCCCN5CCCCC5)CC4)sc3n2)cc1
The normalized absorbance of the first is lower: 86.5% for the first, 104% for the second.

Work on `N#Cc1ccccc1NC(=O)CSc1ccccc1` yielded a normalized absorbance of 105%.

For `NNc1cccc(Cl)n1`, the normalized absorbance was 78.5% (active).
For `c1ccc2c(c1)[I+]c1ccccc1-2`, the normalized absorbance was 15.1% (active).
In the case of `O=C1C2CC3CC1CC(C(=O)O)(C3)C2`, the normalized absorbance is reported as 61.8% (active).
`COC(=O)c1c(NC(=O)c2ccc(OC)cc2)sc2c1CCN(C(C)C)C2` was tested, and the normalized absorbance was 56.5% (active).
With `CC[N+](C)(CC)CCC[n+]1c(-c2ccccc2)c2cc(N)ccc2c2ccc(N)cc21` the normalized absorbance was 8.9% (active).
In the case of `Nc1[nH]c(=S)sc1C(=O)Nc1nccs1`, the normalized absorbance is reported as 58.3% (active).
`Cc1ccc2nc(C)c3c(c2c1)N(c1ccccc1)CC3` was tested, and the normalized absorbance was 61.5% (active).
For `CCN1CCCC1CNC(=O)c1cc2c(=O)n(C)c3ccccc3c2n1C` (stereo not given), the normalized absorbance was 51.4% (active).
For `Cc1c(C(=O)NCCCN2CCCCCC2)oc2ccc3nc(N(C)C)sc3c12`, the normalized absorbance was 64.3% (active).
In the case of `CC(C)=CCC(O)C1=CC(=O)c2c(O)ccc(O)c2C1=O` (stereo not given), the normalized absorbance is reported as 81.9% (active).
For `O=C(O)CC(c1ccccc1)c1cc(Cl)ccc1O` (stereo not given), the normalized absorbance was 73.5% (active).
In the case of `COc1cccc2c1C(=O)C1C(O)=C3C(=C(O)C1C2=O)C[C@@](O)(C(=O)CO)C[C@@H]3OC1CC(N)C(O)C(C)O1` (stereo not given in full), the normalized absorbance is reported as 7.8% (active).
`CN(C)CCN=c1cc(-c2ccccc2)oc2ccc(Cl)cc12` was tested, and the normalized absorbance was 25.3% (active).
In the case of `Cc1ccc2nc(Cl)c3cc(C(=O)NCCN4CCN(C)CC4)sc3c2c1`, the normalized absorbance is reported as 22.8% (active).
